Among all 290,000 compounds or so, about 1,000 (0.34%) were called active. Only a selection was taken, and actives are over-represented in it overall. A number with no mark means an inactive call. Cut-off read from the data, not from the text of the source: active = percent response above about 24% (passing the limit was not always enough); inactive = the rest.
system: MEKK2 (MAP3K2) mutant PB1 domain binding to MEK5, human; assay: MEK5 binding signal on mutant MEKK2 PB1, primary screen, biochemical, multiplex bead flow cytometry, Alexa488-MEK5 (AID 1530); conditions: at 10 µM, active compounds read high

Question: With CCOc1ccc(S(=O)(=O)NCCCn2ccnc2)cc1NC(C)=O as the molecule, how does the percent response read?
Answer: Its percent response is 25% (active).

Question: How did the percent response turn out when CC1(C)Cc2ccccc2/C(=C/C(=O)c2ccccc2)N1 was run?
Answer: The percent response was 3%.

Question: Cc1c(CCOC(=O)c2cc([N+](=O)[O-])ccc2Cl)sc[n+]1CCCCS(=O)(=O)[O-] was tested. Which percent response did it give?
Answer: The percent response was -1%.

Question: How did the percent response turn out when O=S(=O)(c1ccc(Cl)s1)N1CCC2(CC1)OCCO2 was run?
Answer: The percent response was -1%.

Question: C#CCOCCOCCOCCNc1nc(N2CCN(C(=O)[C@H](CCCCN)n3cc([C@@H](N)C(C)CC)nn3)CC2)nc(N2CCN(C(=O)[C@H](Cc3ccc(O)cc3)n3cc([C@@H](N)C(C)CC)nn3)CC2)n1 (stereo partly drawn) was tested. Which percent response did it give?
Answer: The percent response was 56% (active).

Question: O=C(OCc1cc(Cl)ccc1OC(F)F)c1cccnc1 was tested. Which percent response did it give?
Answer: Its percent response is 152% (active).

Question: How did the percent response turn out when Cc1cc(C)n(CC(O)COc2ccc(C(C)(C)C)cc2)n1 (stereo not drawn) was run?
Answer: The percent response was -1%.

Question: For CCn1c(=N)n(CC(=O)c2cccc(OC)c2)c2ccccc21, which percent response is on record?
Answer: Its percent response is -9%.

Question: Which percent response does the source give for CC(C)CC(=O)N1CCN(Cc2cccc(Cl)c2)CC1 here?
Answer: The percent response was 9%.

Question: With Cc1c(C(=O)N2CCN(c3ccc(F)cc3)CC2)oc2c1C(=O)CCC2 as the molecule, how does the percent response read?
Answer: Its percent response is 0%.

Question: With CCCN1CCN(C(=O)CCCNC(=O)c2ccc(Cl)cc2)CC1 as the molecule, how does the percent response read?
Answer: Its percent response is -2%.

Question: Which percent response does the source give for COc1cccc(NC(=O)NCc2ccc(F)cc2)c1 here?
Answer: The percent response was -5%.

Question: Cc1ccc(C(=O)c2coc3ccc(O)c(CN(C)C)c23)cc1 was tested. Which percent response did it give?
Answer: The percent response was 11%.

Question: With COc1ccc(S(=O)(=O)/N=C2\C=C(NS(=O)(=O)c3ccccc3)C(=O)c3ccccc32)cc1 as the molecule, how does the percent response read?
Answer: Its percent response is -2%.

Question: CC(=O)c1cccc(OCc2cc(C(=O)NC(C)Cc3cccnc3)no2)c1 (stereo not drawn) was tested. Which percent response did it give?
Answer: Its percent response is 10%.

Question: Which percent response does the source give for C/C(=N\NC(=O)c1ccoc1C)c1ccccc1O here?
Answer: Its percent response is 3%.

Question: Cc1cccc(NC(=O)Cc2ccc(Br)cc2)n1 was tested. Which percent response did it give?
Answer: The percent response was 4%.

Question: Cc1ccc(N(CC(=O)NC2CCCCC2)C(=O)CCCC(=O)Nc2ccccn2)c(C)c1 was tested. Which percent response did it give?
Answer: Its percent response is 1%.

Question: CCOc1ccc2nc(N(CCCN(C)C)C(=O)c3ccc(C(=O)c4ccccc4)cc3)sc2c1 was tested. Which percent response did it give?
Answer: Its percent response is 19%.

Question: For OCC1(CCOc2ccccc2)CCN(Cc2cn[nH]c2-c2ccccc2)CC1, which percent response is on record?
Answer: The percent response was -4%.

Question: With CC(C)OCCCNC(=O)C1CC(=O)N(C2CCCCCCC2)C1 (stereo not drawn) as the molecule, how does the percent response read?
Answer: The percent response was 10%.

Question: How did the percent response turn out when Cc1ccc(NC(=S)N(CCCN2CCC(C)CC2)Cc2ccco2)cc1 was run?
Answer: Its percent response is -2%.

Question: With Cc1ccc(NC(=S)N(CCCN2CCCC2)Cc2cccn2Cc2ccc(Cl)cc2)cc1 as the molecule, how does the percent response read?
Answer: Its percent response is 57% (active).

Question: COc1cc2c(cc1OC)C(C)N(S(=O)(=O)c1cnc(Cl)c(Cl)c1)CC2 (stereo not drawn) was tested. Which percent response did it give?
Answer: Its percent response is 10%.

Question: How did the percent response turn out when CN(C)c1nc(Nc2ccc(Cl)c(Cl)c2)nc(N(C)C)n1 was run?
Answer: The percent response was 0%.

Question: For Nc1ccc2nn(-c3ccc(Cl)cc3)nc2c1, which percent response is on record?
Answer: The percent response was -4%.

Question: CCOC(=O)C1=C(CN2CCc3ccccc32)NC(=O)NC1c1cc(C)ccc1C (stereo not drawn) was tested. Which percent response did it give?
Answer: Its percent response is 5%.

Question: COc1ccc(-n2nc(C(=O)NCC(=O)N3CCCCCC3)c3ccccc3c2=O)cc1Cl was tested. Which percent response did it give?
Answer: The percent response was 6%.

Question: For O=C(NC1=NCCS1)[C@H](Cc1ccccc1)N1C(=O)c2ccccc2C1=O, which percent response is on record?
Answer: The percent response was 0%.

Question: Which percent response does the source give for Cc1cc(=O)[nH]c(SCc2cc(Cl)ccc2OC(F)F)n1 here?
Answer: Its percent response is 1%.

Question: How did the percent response turn out when COc1cccc2sc(N(CCCN(C)C)C(=O)C(c3ccccc3)c3ccccc3)nc12 was run?
Answer: Its percent response is 22%.

Question: How did the percent response turn out when Cc1[nH]n(C(N)=S)c(=O)c1N=Nc1ccc(Cl)cc1Cl was run?
Answer: The percent response was 2%.

Question: With CC(=O)Nc1cccc(NC(=O)CSc2nccn2Cc2ccc(F)cc2)c1 as the molecule, how does the percent response read?
Answer: The percent response was -1%.

Question: How did the percent response turn out when O=S(=O)(NC1CCCCC1N1CCC(O)CC1)c1ccc(Cl)cc1 (stereo not drawn) was run?
Answer: Its percent response is 2%.

Question: Which percent response does the source give for Cn1c(=NC(=O)c2cnccn2)sc2ccccc21 here?
Answer: The percent response was 10%.

Question: With O=C(CCc1nnc2ccc(NCCCN3CCCC3=O)nn12)NCc1ccccc1Cl as the molecule, how does the percent response read?
Answer: Its percent response is 6%.

Question: Which percent response does the source give for CN(C)CCCNC(=S)N1CCN(c2nc(-c3ccccc3)cs2)CC1 here?
Answer: The percent response was 25% (active).

Question: With CC1COc2ccccc2N1C(=O)c1ccc(F)cc1 (stereo not drawn) as the molecule, how does the percent response read?
Answer: Its percent response is 1%.

Question: How did the percent response turn out when O=C(CCCN1C(=O)/C(=C\c2ccco2)SC1=S)Nc1cccc2ccccc12 was run?
Answer: Its percent response is -3%.

Question: With CN(C)CCCN(C(=O)COc1ccccc1)c1nc2c(Cl)cccc2s1 as the molecule, how does the percent response read?
Answer: Its percent response is 87% (active).

Question: Which percent response does the source give for C#CCOCCOCCOCCNc1nc(N2CCN(C(=O)C(Cc3ccc(O)cc3)n3cc(C(N)CC(C)C)nn3)CC2)nc(N2CCN(C(=O)C(Cc3ccc(O)cc3)n3cc(C(N)C(C)CC)nn3)CC2)n1 (stereo not drawn) here?
Answer: The percent response was 32% (active).

Question: With Cn1c(=NC(=O)CSCC(=O)N2CCCCC2)sc2ccccc21 as the molecule, how does the percent response read?
Answer: The percent response was 28% (active).

Question: With COc1ccc(C)cc1N(C(=O)Cn1nnc(-c2ccc(C)o2)n1)C(C(=O)NC1CCCC1)c1ccncc1 (stereo not drawn) as the molecule, how does the percent response read?
Answer: Its percent response is -2%.

Question: Which percent response does the source give for CCOc1ccc(N/C=C/C(=O)c2ccccc2)cc1 here?
Answer: The percent response was 7%.

Question: How did the percent response turn out when CN(C)CC(O)COc1ccc(C(C)(C)c2ccc(OCC(O)CN(C)C)cc2)cc1 (stereo not drawn) was run?
Answer: Its percent response is 33% (active).

Question: C#CCOCCOCCOCCNc1nc(N2CCN(C(=O)[C@H](Cc3ccc(O)cc3)n3cc(C(N)CC(C)C)nn3)CC2)nc(N2CCN(C(=O)[C@H](CCC(=O)O)n3cc(C(N)[C@H](C)CC)nn3)CC2)n1 (stereo partly drawn) was tested. Which percent response did it give?
Answer: The percent response was 5%.

Question: O=C(CCN1C(=O)c2ccccc2C1=O)NCCN1CCOCC1 was tested. Which percent response did it give?
Answer: Its percent response is -3%.

Question: CC1CCN(C(=O)CCc2nnc3ccc(NCc4ccco4)nn23)CC1 was tested. Which percent response did it give?
Answer: Its percent response is 0%.

From PubChem BioAssay AID1530 (NMMLSC, 2009)
